# Experimental data reported in the supplement of paper PMC8728848.
# Many of the other results were omitted from the sample, so the strongest signals are more common in it than they were.
# B1: Gal 1 (Canis lupus) (protein)
# chain: MACGLVASNLSLKPGQCLRVQCEVVPEAKSFVLNLGKDGDNLCLHFNPRFEAHGDVNTIVCNSKDGGAWGEELRESAFPFQPGTVTEVCISFDQADLTIKLPDGYTFKFPNRLNLEAISYLAADGDMKIKCLAFD
# Tests used:
# Assay in all cases: glycan array binding signal (z-score within array); higher = stronger binding
# Settings in all cases: glycan notation: IUPAC condensed, linker removed
# Fuc(a1-2)Gal(b1-3)GalNAc = target: Fuc(a1-2)Gal(b1-3)GalNAc
# Outline: (§1)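 Glycan array data came from 3228 arrays in the Consortium for Functional Glycomics database, and only arrays with an available protein sequence were kept. Glycan names were put into IUPAC-condensed notation, and columns mapping to the same glycan were averaged. The binding signal is a within-array Z-score, averaged across arrays of one protein sequence run at different concentrations or buffers and across linkers. A negative Z-score can be read as non-binding.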
# [1] = target: Fuc(a1-2)Gal(b1-3)GalNAc(b1-3)Gal
# Outline: as §1
# [2] = target: Fuc(a1-2)Gal(b1-3)GlcNAc(b1-3)[Fuc(a1-3)[Gal(b1-4)]GlcNAc(b1-6)]Gal(b1-4)Glc
# Outline: as §1
# [3] = target: Fuc(a1-2)Gal(b1-4)GlcNAc(b1-3)Gal(b1-4)GlcNAc(b1-3)Gal(b1-4)GlcNAc
# Outline: as §1
# Fuc(a1-2)Gal6S(b1-4)Glc = target: Fuc(a1-2)Gal6S(b1-4)Glc
# Outline: as §1
# [4] = target: Gal(a1-3)Gal(b1-3)[Fuc(a1-4)]GlcNAc(b1-2)Man(a1-3)[Gal(a1-3)Gal(b1-3)[Fuc(a1-4)]GlcNAc(b1-2)Man(a1-6)]Man(b1-4)GlcNAc(b1-4)GlcNAc
# Outline: as §1
# [5] = target: Gal(b1-3)Gal(b1-4)GlcNAc(b1-2)Man(a1-3)[Gal(b1-3)Gal(b1-4)GlcNAc(b1-2)Man(a1-6)]Man(b1-4)GlcNAc(b1-4)GlcNAc
# Outline: as §1
# [6] = target: Gal(b1-3)GalNAc(b1-3)Gal(a1-4)Gal(b1-4)Glc
# Outline: as §1
# [7] = target: Gal(b1-3)GalNAc(b1-4)Gal(b1-4)Glc
# Outline: as §1
# [8] = target: Gal(b1-4)GlcNAc(a1-6)Gal(b1-4)GlcNAc
# Outline: as §1
# [9] = target: Gal(b1-4)GlcNAc(b1-2)Man(a1-3)Man(b1-4)GlcNAc(b1-4)GlcNAc
# Outline: as §1
# [10] = target: Gal(b1-4)GlcNAc(b1-2)[Gal(b1-4)GlcNAc(b1-4)]Man(a1-3)[Gal(b1-4)GlcNAc(b1-2)Man(a1-6)]Man(b1-4)GlcNAc(b1-4)GlcNAc
# Outline: as §1
# [11] = target: Gal(b1-4)GlcNAc(b1-2)[Gal(b1-4)GlcNAc(b1-4)]Man(a1-3)[Gal(b1-4)GlcNAc(b1-2)[Gal(b1-4)GlcNAc(b1-6)]Man(a1-6)]Man(b1-4)GlcNAc(b1-4)GlcNAc
# Outline: as §1
# Gal3S(b1-3)GlcNAc = target: Gal3S(b1-3)GlcNAc
# Outline: as §1
# Gal3S(b1-4)GlcNAc6S = target: Gal3S(b1-4)GlcNAc6S
# Outline: as §1
# [12] = target: Gal3S(b1-4)[Fuc(a1-3)]Glc6S
# Outline: as §1
# GalNAc(a1-3)GalNAc = target: GalNAc(a1-3)GalNAc
# Outline: as §1
# Glc(b1-6)Glc = target: Glc(b1-6)Glc
# Outline: as §1
# GlcA(b1-3)GlcNAc = target: GlcA(b1-3)GlcNAc
# Outline: as §1
# [13] = target: GlcNAc(a1-4)Gal(b1-4)GlcNAc(b1-3)Gal(b1-4)Glc
# Outline: as §1
# GlcNAc(b1-6)GalNAc = target: GlcNAc(b1-6)GalNAc
# Outline: as §1
# [14] = target: Neu5Ac(a2-3)Gal(b1-3)GalNAc6S
# Outline: as §1
# [15] = target: Neu5Ac(a2-3)Gal(b1-3)GlcNAc(b1-3)Gal(b1-4)GlcNAc
# Outline: as §1
# [16] = target: Neu5Ac(a2-3)Gal(b1-3)GlcNAc6S
# Outline: as §1
# [17] = target: Neu5Ac(a2-3)Gal(b1-4)GlcNAc(b1-2)Man(a1-3)[GlcNAc(b1-2)Man(b1-4)GlcNAc(b1-2)Man(a1-6)]Man(b1-4)GlcNAc(b1-4)GlcNAc
# Outline: as §1
# [18] = target: Neu5Ac(a2-3)Gal(b1-4)[Fuc(a1-3)]GlcNAc(b1-6)[Gal(b1-3)]GalNAc
# Outline: as §1
# [19] = target: Neu5Ac(a2-3)Gal6S(b1-4)[Fuc(a1-3)]GlcNAc
# Outline: as §1
# [20] = target: Neu5Ac(a2-3)GalNAc(b1-4)GlcNAc
# Outline: as §1
# [21] = target: Neu5Ac(a2-3)[GalNAc(b1-4)]Gal(b1-4)Glc
# Outline: as §1
# Neu5Ac(a2-6)Gal = target: Neu5Ac(a2-6)Gal
# Outline: as §1
binder,measurement,setting,value
B1,glycan array binding signal (z-score),Fuc(a1-2)Gal(b1-3)GalNAc,-0.289
same,glycan array binding signal (z-score),[1],-0.33
same,glycan array binding signal (z-score),[2],0.066
same,glycan array binding signal (z-score),[3],0.432
same,glycan array binding signal (z-score),Fuc(a1-2)Gal6S(b1-4)Glc,-0.234
same,glycan array binding signal (z-score),[4],-0.274
same,glycan array binding signal (z-score),[5],6.47
same,glycan array binding signal (z-score),[6],-0.328
same,glycan array binding signal (z-score),[7],-0.297
same,glycan array binding signal (z-score),[8],2.97
same,glycan array binding signal (z-score),[9],1.75
same,glycan array binding signal (z-score),[10],5.5
same,glycan array binding signal (z-score),[11],6.78
same,glycan array binding signal (z-score),Gal3S(b1-3)GlcNAc,3.33
same,glycan array binding signal (z-score),Gal3S(b1-4)GlcNAc6S,4.69
same,glycan array binding signal (z-score),[12],-0.286
same,glycan array binding signal (z-score),GalNAc(a1-3)GalNAc,-0.323
same,glycan array binding signal (z-score),Glc(b1-6)Glc,-0.343
same,glycan array binding signal (z-score),GlcA(b1-3)GlcNAc,-0.294
same,glycan array binding signal (z-score),[13],-0.318
same,glycan array binding signal (z-score),GlcNAc(b1-6)GalNAc,-0.33
same,glycan array binding signal (z-score),[14],-0.333
same,glycan array binding signal (z-score),[15],1.66
same,glycan array binding signal (z-score),[16],-0.31
same,glycan array binding signal (z-score),[17],3.31
same,glycan array binding signal (z-score),[18],-0.244
same,glycan array binding signal (z-score),[19],-0.322
same,glycan array binding signal (z-score),[20],-0.307
same,glycan array binding signal (z-score),[21],-0.292
same,glycan array binding signal (z-score),Neu5Ac(a2-6)Gal,-0.257
